JMJD2A Tudor inh: qHTS Assay for Inhibitors of JMJD2A-Tudor Domain; AID 504339, 2011; AlphaScreen JMJD2A-Tudor / H3K4me3 peptide binding; 4.4% of 390,000 active; Potency, µM (series often up to 114 µM), for inactives: top-dose activity change, negative = inhibition, most hits filed as inhibitors; further: potency means the concentration at half of the fitted maximal effect; on the % scale 0 is the no-effect control and ±100 the full control effect; nearly all actives have a fitted effect of over 50% in size
Target sequence (O75164 whole entry, looked up, the tested form may be a part): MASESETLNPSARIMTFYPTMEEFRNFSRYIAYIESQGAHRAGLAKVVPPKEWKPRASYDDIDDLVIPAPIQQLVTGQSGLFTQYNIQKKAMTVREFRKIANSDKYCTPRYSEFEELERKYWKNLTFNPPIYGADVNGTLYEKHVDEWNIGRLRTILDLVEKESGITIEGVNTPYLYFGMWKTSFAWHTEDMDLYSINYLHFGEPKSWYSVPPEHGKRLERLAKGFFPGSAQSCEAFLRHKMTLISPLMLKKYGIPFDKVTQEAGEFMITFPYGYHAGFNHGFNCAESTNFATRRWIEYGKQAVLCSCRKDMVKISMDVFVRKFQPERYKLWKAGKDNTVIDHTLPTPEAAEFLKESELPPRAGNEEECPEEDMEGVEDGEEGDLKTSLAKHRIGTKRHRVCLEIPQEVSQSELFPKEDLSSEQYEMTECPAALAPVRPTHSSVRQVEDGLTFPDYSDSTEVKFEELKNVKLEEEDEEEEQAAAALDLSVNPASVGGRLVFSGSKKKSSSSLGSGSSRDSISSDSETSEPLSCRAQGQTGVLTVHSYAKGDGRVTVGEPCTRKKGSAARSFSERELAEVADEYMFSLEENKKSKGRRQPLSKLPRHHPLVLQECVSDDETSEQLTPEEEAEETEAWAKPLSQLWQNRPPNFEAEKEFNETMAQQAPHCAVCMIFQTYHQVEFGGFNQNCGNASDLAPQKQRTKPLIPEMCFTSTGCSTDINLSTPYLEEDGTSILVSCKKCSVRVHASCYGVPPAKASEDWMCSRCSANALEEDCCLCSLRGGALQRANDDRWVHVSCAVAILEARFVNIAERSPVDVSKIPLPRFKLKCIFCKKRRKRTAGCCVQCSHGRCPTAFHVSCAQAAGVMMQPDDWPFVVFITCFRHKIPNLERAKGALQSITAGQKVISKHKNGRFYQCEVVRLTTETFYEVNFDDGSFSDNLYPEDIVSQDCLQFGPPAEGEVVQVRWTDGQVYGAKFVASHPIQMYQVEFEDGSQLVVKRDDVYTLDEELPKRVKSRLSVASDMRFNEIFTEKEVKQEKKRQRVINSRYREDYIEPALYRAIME
HP1b binding inh: HTS for Inhibitors of HP1-beta Chromodomain Interactions with Methylated Histone Tails. Chromobox protein homolog 1 (Homo sapiens), P83916. AlphaScreen HP1-beta / biotin-H3K9me3 peptide binding. Potency, µM (titrated, usually from 114 µM), without a hit: at the top dose activity change, negative = inhibition, usual class: inhibitors. 0.56% of 390,000 active; further: potency means the concentration at half of the fitted maximal effect; nearly all actives have a fitted effect of over 70% in size
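AlphaScreen: HP1-beta (50 nM) preformed 30 min with biotin-H3(1-18)K9me3 peptide (50 nM) in PBS pH 7.4, 0.01% Tween-20. Compound added for 30 min at RT, then streptavidin donor/nickel chelate acceptor beads (10 ug/mL) for 30 min.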
CtBP-E1A blk: qHTS Assay for Inhibitors of the CtBP/E1A Interaction; CtBP / adenovirus E1A interaction (AlphaScreen); AID 651724, 2012; AlphaScreen GST-E1A/His-CtBP binding, 1536-well; hits give low values; activity change, % (no concentration beside the values); 0.49% of 340,000 active; in the data active means activity change below about -65%; inconclusive means mostly about -30% to -63%; further: on the % scale 0 is the no-effect control and ±100 the full control effect
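In 5 uL wells, 23 nL compound meets equimolar GST-E1A and His-CtBP (5X stock 125 nM each) for 2 h, 37 °C. Beads (5X, 50 ug/mL) then 1 h, 37 °C, dark.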
G9a block: qHTS Assay for Inhibitors of Histone Lysine Methyltransferase G9a. Histone-lysine N-methyltransferase EHMT2 (Homo sapiens), Q96KQ7. G9a H3K9 monomethylation, AlphaScreen, 2 h. Potency, µM (titrated, usually from 102 µM), inactives show at the highest dose activity, negative = inhibition, usual class: inhibitors. 8.8% of 350,000 active; further: potency means the concentration at half of the fitted maximal effect; on the % scale 0 is the no-effect control and ±100 the full control effect; nearly all actives have a fitted effect of over 75% in size
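Step 1: enzyme (final 20 nM) with compound, 15 min RT. Step 2: substrate peptide 500 nM and SAM 20 uM, 2 h RT. Step 3: anti-H3K9me1 antibody and AlphaScreen beads, 10 min, then plate read.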
BAZ2B block: qHTS Assay for Inhibitors of BAZ2B; Bromodomain adjacent to zinc finger domain protein 2B (Homo sapiens), Q9UIF8; AlphaScreen BAZ2B-H3K14Ac peptide displacement; Potency, µM (titrated, usually from 114 µM), inactives show at the highest dose activity change, negative = inhibition, most hits filed as inhibitors; 4.4% of 360,000 active; AID 504333, 2011; further: potency means the concentration at half of the fitted maximal effect; on the % scale 0 is the no-effect control and ±100 the full control effect; nearly all actives have a fitted effect of over 60% in size
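In this displacement format the biotinylated H3(5-23) peptide acetylated at Lys14 serves as ligand at 50 nM, with BAZ2B at 50 nM in PBS pH 7.4 containing 0.01% Tween-20. Donor and acceptor beads are 10 ug/mL final.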
Six1-Eya2 inh: qHTS Assay for Inhibitors of the Six1/Eya2 Interaction; AID 651725, 2012; Homeobox protein SIX1 (Homo sapiens) + Protein phosphatase EYA2 (Homo sapiens), …; activity change, % (no concentration beside the values); 0.56% of 360,000 active; AlphaScreen GST-Six1/His-Eya2 binding, biochemical; hits give low values; in the data active means activity change below about -65%; inconclusive means mostly about -30% to -63%; further: on the % scale 0 is the no-effect control and ±100 the full control effect
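Homogeneous AlphaScreen proximity assay pairing GST-Six1 with His-tagged Eya2 (added as 5X mix: 250 nM and 500 nM) in 50 mM Tris pH 8.0, 300 mM NaCl, 1 mM TCEP. Glutathione donor and nickel acceptor beads; 1 h, 37 °C, dark.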
* hit, by the source's call; ? = inconclusive; · = not tested or not shown; [ ] = remark or other dose. Rows were chosen to be rich in hits. Some 10% of all compounds tested hit in one or more screens of this group. Unless noted, the call rests on the fitted dose curve; in most records, active means well fitted inhibition curve with a large enough effect; inconclusive means small, poorly fitted or top-dose-only effect; inactive means no such curve, though single readings can be large or run the other way.

SMILES	JMJD2A Tudor inh	HP1b binding inh	CtBP-E1A blk	G9a block	BAZ2B block	Six1-Eya2 inh
CC(C)NC(=O)C1CCN(Cc2cccc(Oc3ccccc3)c2)CC1	22µM*	?	1	·	?	0
CCc1cc2c(CN(C)Cc3ccccc3F)cc(=O)oc2cc1O	-25%	-6%	0	50µM*	-5%	4
CC(=O)OCC(NC(=O)C(Cc1ccccc1)NC(=O)OC(C)(C)C)C1OC(n2cc(C)c(=O)[nH]c2=O)C(OC(C)=O)C1OC(C)=O (stereo not given)	-6%	20%	·	·	·	·
CN1CCN(c2nnc(-c3ccc(Cl)cc3)c3ccccc23)CC1	-12%	15%	0	4%[2.33 µM]	8%	-16
Cc1nn(-c2nnc(NCc3ccccc3)nn2)c(C)c1Br	50µM*	?	-8	13µM*	35µM*	-8
O=C(Nn1cc(C(=O)Nc2ccc(F)cc2F)c2ccccc2c1=O)c1cnccn1	35µM*	13%	?	0.79µM*	28µM*	-72*
CC1(C)OC(=O)C2(Cc3ccccc3N3CCC(c4ccccc4)CC32)C(=O)O1 (stereo not given)	-9%[57.1 µM]	-1%[57 µM]	·	·	·	·
COc1c2occc2c(OC)c2c(=O)cc(C)oc12	-11%	23%	?	14%[59 µM]	-5%	-20
CCCNc1nc(C#N)nc(Nc2ccccc2)n1	-2%	·	·	·	·	·
O=C(OCc1cn([C@@H]2C[C@H](c3ccccc3)N(C(=O)C3CCCCC3)C[C@H]2O)nn1)c1ccccc1	·	·	-4	·	·	2
CCN(CC)S(=O)(=O)c1ccc2oc(SCC(=O)Nc3cc(C)on3)nc2c1	?	-56%	-20	7%[0.501 µM]	6%	-5
CC(=O)Nc1ccc(OCC(O)CN2CCN(c3ccc(F)cc3)CC2)cc1 (stereo not given)	-18%	22%	-4	8%	-7%	15
O=[N+]([O-])c1cc(/C=N/N2CCN(C3c4ccccc4-c4ccccc43)CC2)ccc1Cl	?	-6%	3	?	?	-4
COc1ccc(NC(=O)C(c2ccccn2)N(C(C)=O)c2ccc(C)cc2)cc1 (stereo not given)	-5%	34%	6	-19%	2%	-1
CCC(=O)N1c2nc(C(C)C)nn2C2(CCCCC2)[C@@H]2CCCC[C@@H]21	-14%	38%	·	1%[59 µM]	-3%	·
CCOC(=O)C1(N(CC)CC)Sc2cc(C)ccc2NC1=O (stereo not given)	-9%[57.1 µM]	5%	-2	?	?	-5
CCc1ccc(CN(C)CC(=O)Nc2ccccc2[N+](=O)[O-])cc1	?	-24%	-25	79µM*	?	-26
CC(C)c1cc(=O)n2[nH]c(N)nc2n1	-46%	3%	-23	79µM*	-27%	-14
Cc1ccc2oc(=O)cc(CN3CCN(Cc4ccccc4)CC3)c2c1	-19%	18%	6	50µM*	-2%	7
Cc1ccc2nc(NC(=O)C3=NN(c4ccccc4)C(=O)CC3)sc2c1	-18%	24%	0	-26%	3%	-12
O=C(OCC(=O)N1CCC(Cc2ccccc2)CC1)c1ccccc1NCCO	13%	29%	3	-7%	13%	9
CCNC(=O)COC(=O)C1CCC(=O)N(c2ccc(OC)cc2)C1c1ccc(OC)cc1 (stereo not given)	-18%	21%	2	-5%[59 µM]	31%	4
CC1(C)C(=O)Nc2ccccc2N1C(=O)COC(=O)c1cc([N+](=O)[O-])ccc1N	-31%	-2%	-17	20µM*	-9%	-11
CCCN1C(=O)/C(=C2\SC(=S)N(c3c(C)n(C)n(-c4ccccc4)c3=O)C2=O)c2ccccc21	4%	28%	5	·	-5%	3
CN(C)c1cccc2c1C(=O)c1ccccc1C2=O	45µM*	28µM*	-85*	11µM*	8.9µM*	-86*
SMILES	JMJD2A Tudor inh	HP1b binding inh	CtBP-E1A blk	G9a block	BAZ2B block	Six1-Eya2 inh
O=C(Nc1noc2ccccc12)c1ccc(F)cc1	6%	51%	·	25%[59 µM]	4%	·
CC1Cc2ccccc2N1CC(=O)N(C)c1c(N)n(Cc2ccccc2)c(=O)[nH]c1=O (stereo not given)	-31%	-2%	-11	7%[12.7 µM]	3%	-2
COC(=O)N1CCC2(CCCN(Cc3ccccc3)C2)CC1	·	·	·	3%[12.7 µM]	·	·
CCSc1ccc2nnc(-c3cccs3)n2n1	-16%	20%	?	?	-27%	?
CC(C)C1=CC(=Nc2ccc(S(N)(=O)=O)cc2)C=C(C(C)C)C1=O	56µM*	?	-6	·	45µM*	-13
COc1cccc(OC)c1OCCN1CCN(C(c2ccccc2)c2ccccc2)CC1	-33%	0%	-29	15%[2.33 µM]	?	-7
Cn1ncc([N+](=O)[O-])c1C(=O)Nc1cccc(Cl)c1	-12%	6%	·	12%[0.501 µM]	0%	0
COc1ccc(OC)c(NC(=O)[C@@]2(CC(=O)O)CC(/C=C/c3ccccc3)=NO2)c1	-18%	35%	-2	?	-16%	-7
CCn1c(SCc2nc3ccccc3c(=O)[nH]2)nc2ccccc21	?	9%	0	?	-17%	-15
COc1ccc(Cc2nnc(N/N=C/c3ccc(O)cc3)[nH]c2=O)cc1OC	25µM*	19%	-91*	89%[59 µM]	7.1µM*	-82*
CC(=O)c1c(C)[nH]c(C(=O)Nc2nc(C)cs2)c1C	-8%	13%	-2	-36%	50µM*	-14
CCCn1c(SCCc2ccccc2)nc2c1c(=O)[nH]c(=O)n2C	-2%	5%	-4	?	-2%	7
O=C(CNCc1ccco1)Nc1ccc(N2CCCCCC2)cc1	20µM*	40µM*	-25	8.9µM*	28µM*	-29
CC(C)Nc1ncnc2c1ncn2[C@H]1CN(C2CCCC2)C[C@@H](CO)O1	·	·	1	·	·	1
COc1ccc2c(c1)oc(=O)c1cc(OC)ccc12	-24%	14%	5	-17%[59 µM]	?	9
O=c1nc(Nc2cccc(Cl)c2)oc2cc(Cl)oc(=O)c12	-22%	33%	·	50µM*	?	-6
CCc1cccc(N(C(=O)c2csnn2)C(C(=O)NC(C)(C)C)c2ccncc2)c1 (stereo not given)	56µM*	-5%	4	33%	?	5
CCN(CC)CCNc1ncnc2c1sc1nc(N3CCOCC3)c3c(c12)CCCC3	?	-16%	2	35µM*	-32%	-3
Cc1n[nH]c(=O)c2c(NC(=O)CSc3ccc(F)cc3)oc(C)c12	-17%	12%	7	-50%	3%	0
Cc1c(O)ccc(/C(Cc2ccc3ccccc3n2)=N\O)c1O	-31%	10%	-7	3%[12.7 µM]	?	-8

Source: PubChem BioAssay
